The record followed here is PubChem BioAssay (NCATS).

Where “and” joins values, the source holds several entries; their conditions need not be identical. Equal entries are not always repeated. Records with an inconclusive call do not appear. A number with no mark means an inactive call. Calls of active or inactive are those of the source. Unless noted, calls follow the shape of the dose curve; as a rule, active = well fitted curve in the direction sought with a large enough effect; inconclusive = small, poorly fitted or top-dose-only effect, or another doubt; inactive = no such curve, though single readings can be large; an effect the other way counts as inactive or inconclusive.

The nature of experiment [1]: qHTS assay for small molecule agonists of the antioxidant response element (ARE) signaling pathway measured by Nrf2-dependant transcriptional activity (AID 720636; active = well fitted curve in the direction sought with a large enough effect in the repeat runs; an effect the other way counts as inactive or inconclusive;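 also: HepG2 cells with an ARE-driven luciferase reporter; % of control where 0% means no effect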). The essentials:
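HepG2 ARE-luc reporter line, 1% dialyzed FBS; 6 hr attachment at 37 C, compound pinned in, 16 hr at 37 C/5% CO2; ONE-Glo, 30 min RT, luminescence read.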

The nature of experiment [2]: qHTS assay for small molecule agonists of the antioxidant response element (ARE) signaling pathway measured by Nrf2-dependant transcriptional activity - cell viability counter screen (AID 720653; active = well fitted curve in the direction sought with a large enough effect in the repeat runs; an effect the other way counts as inactive or inconclusive; also: potency is read from the fitted curve at half-maximal effect; as to max response: % is scaled to controls: 0 for no effect and ±100 for the full control effect). The note with it: ARE-bla HepG2 viability, CellTiter-Glo ATP luminescence, 16 h; max response: hits give low values. Summed up:
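ARE-bla HepG2 cells treated with compounds for 16 h at 37C; this counter screen measures viability as intracellular ATP by CellTiter-Glo luminescence after 30 min at room temperature.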

A short description of experiment [3]: qHTS assay for cell viability of HEK293 cells (AID 743288). Also: nearly all actives have a fitted effect of over 50% in size. Also: potency is read from the fitted curve at half-maximal effect. As to max response: % is scaled to controls: 0 for no effect and ±100 for the full control effect. The following applies: ATP luminescence (CellTiter-Glo), 18 h; max response: hits give low values. The essentials:
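Readout is luciferase-coupled ATP content (CellTiter-Glo luminescence, 30 min room temperature) as a measure of metabolically competent cells. Parental HEK293 cells were plated 5 h or more before compound addition, then treated 18 h at 37 C.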

Experiment [4] in a line: qHTS assay for cell viability of the p53RE-bla HCT-116 cell line (AID 743292). Also: nearly all actives have a fitted effect of over 55% in size. Also: potency is read from the fitted curve at half-maximal effect. Summed up:
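Luminescent ATP quantitation (CellTiter-Glo) served as the viability read-out; reagent was added after 16 h compound exposure at 37 C and read after 30 min at room temperature. Cells: p53RE-bla HCT-116, 4,000 per well.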

A short description of experiment [5]: qHTS assay to identify small molecule inhibitors of chordoma cells - UCH-1 (AID 1259355). Also: nearly all actives have a fitted effect of over 55% in size. Also: potency is read from the fitted curve at half-maximal effect; series mostly up to about 46 µM. Summed up: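 Screening used approved and investigational drugs in 15-point titration against 800 seeded cells per well. A fixed combination of auranofin with camptothecin, doxorubicin, rubitecan and topotecan followed compound addition, and growth was scored by CellTiter-Glo after 48hr.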

Experiment [6] in a line: qHTS Assay for Identifying Gametocytocidal Compounds (AID 743244). Also: potency is read from the fitted curve at half-maximal effect.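 As to max response: % is scaled to controls: 0 for no effect and ±100 for the full control effect; actives lower the fluorescent signal which means gametocytes are killed.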 The note with it: P. falciparum 3D7 stage III-V gametocytes, alamarBlue, 72 h; max response: hits give low values. Summed up:
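Viability read-out was resazurin reduction (alamarBlue, 24 h) measured at Ex 525/Em 598 nm. Beforehand, late-stage (III-V) 3D7 P. falciparum gametocytes at 20,000 cells/well were incubated with compound 72 h at 37C under 5% CO2.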

Experiment [7] can be described thus: qHTS assay for small molecule antagonists of the retinoid-related orphan receptor gamma (ROR-gamma) signaling pathway - cell viability counter screen (AID 720652; active = well fitted curve in the direction sought with a large enough effect in the repeat runs; an effect the other way counts as inactive or inconclusive;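 also: compound exposure lasted 16 hr before ATP read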; also: potency is read from the fitted curve at half-maximal effect). The essentials: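 ATP-based viability readout in the ROR-gamma reporter CHO cells after 16 hr compound exposure under doxycycline induction.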

`O=C1C[C@@H]2OCC=C3CN4CC[C@]56c7ccccc7N1[C@H]5[C@H]2[C@H]3C[C@H]46`: the Potency entry in experiment [1], in experiment [4] and in experiment [5] was “inactive” in each case. The results for the max response in experiment [2] and in experiment [3] were -11.2% and -21.9%, respectively.
On to `ClC1C(Cl)C(Cl)C(Cl)C(Cl)C1Cl` (stereo not given), for which the Potency entry in experiment [1], in experiment [4] and in experiment [5] was “inactive” throughout. In addition, the max response in experiment [2] was -5.28% [middle of 4 runs]; in experiment [3], -11% [middle of 4 runs].
For the molecule `C#CCN1CC(=O)N(COC(=O)C2C(C=C(C)C)C2(C)C)C1=O` (stereo not given), the max response in experiment [2] is 2.56%; in experiment [6], 21.2%; in experiment [3], -15.4%. The Potency result in experiment [4] and in experiment [5] was “inactive” each time.
On to `[O]=[Cr](=[O])([OH])[O][Cr](=[O])(=[O])[OH]`, for which the Potency result in experiment [1] is “inactive”. Moreover, the Potency in experiment [7] was 11.9 µM (active); in experiment [3] it was 39.8 µM (active) and 15.8 µM (active); in experiment [4], 31.6 µM (active) and 25.1 µM (active) and 22.4 µM (active); in experiment [5], 2.24 µM (active) and 4.47 µM (active). For the same molecule, the max response is -23.9% in experiment [2]; 21.1% and 18.4% in experiment [6].
On to `CC(C)Nc1ccc(Nc2ccccc2)cc1`, for which the max response in experiment [2] was -21.1%. Besides, the Potency in experiment [6] is 10 µM (active). In addition, the Potency entry in experiment [4] and in experiment [5] was “inactive” each time.
As for `O=C(NCNC(=O)NC1C(=O)NC(=O)N1CO)NC1C(=O)NC(=O)N1CO` (stereo not given), the Potency result in experiment [1], in experiment [4] and in experiment [5] was “inactive” each time. Moreover, the max response is 1.81% in experiment [2], 20.5% in experiment [6] and -3.93% in experiment [3].
With `S=C=S`, the Potency result in experiment [1], in experiment [7], in experiment [4] and in experiment [5] was “inactive” in each case. The max response is -6.45% in experiment [2], -5.35% in experiment [6] and -4.58% in experiment [3].
Turning to `O=[N+]([O-])c1ccccc1`, the Potency entry in experiment [1], in experiment [7], in experiment [4] and in experiment [5] was “inactive” in each case. In addition, the max response was -3.95% and -3.49% in experiment [2]; 18.1% in experiment [6]; -0.844% and 8.43% in experiment [3].
In the case of `[O]=[Cd]`, the Potency result in experiment [1], in experiment [7], in experiment [4] and in experiment [5] was “inactive” in each case. Further, the max response in experiment [2] is -0.962%; in experiment [6] it was 2.29%; in experiment [3] it was 3.33%.
Regarding `CCCCCCCCOC(=O)c1ccccc1C(=O)OCCCCCCCC`, the Potency entry in experiment [1], in experiment [4] and in experiment [5] was “inactive” throughout. For the same molecule, the max response in experiment [2] was -5.46% and -4.31%; in experiment [6], -1.95%; in experiment [3], -2.74% and -18%.
With `O=c1[nH]c(=O)n(Cl)c(=O)n1Cl`, the Potency result in experiment [1], in experiment [4] and in experiment [5] was “inactive” each time. In addition, the max response in experiment [2] was -11%; in experiment [6], 6.71%; in experiment [3] it was -3.48%.
Take `O=[N+]([O-])c1ccc(F)c([N+](=O)[O-])c1`: the Potency result in experiment [1], in experiment [4] and in experiment [5] was “inactive” each time. In experiment [7], the Potency is 59.6 µM (active). Also, the max response in experiment [2] is -6.71%; in experiment [6], 6.65%.
As for `CC[C@H](C)[C@H]1O[C@]2(C=C[C@@H]1C)C[C@@H]1C[C@@H](C/C=C(\C)[C@@H](O[C@H]3C[C@H](OC)[C@@H](O[C@H]4C[C@H](OC)[C@@H](O)[C@H](C)O4)[C@H](C)O3)[C@@H](C)/C=C/C=C3\CO[C@@H]4[C@H](O)C(C)=C[C@@H](C(=O)O1)[C@]34O)O2`, the Potency entry in experiment [1] and in experiment [5] was “inactive” each time. Also, the Potency in experiment [2] is 39.8 µM (active). The max response in experiment [6] was -7.27%.
Consider `C[C@H]1CCC[C@H](O)CCCCCc2cc(O)cc(O)c2C(=O)O1`, for which the Potency entry in experiment [1], in experiment [7], in experiment [4] and in experiment [5] was “inactive” in each case. Besides, the values for the max response in experiment [2], in experiment [6] and in experiment [3] were -13.4%, 5.29% and -4.88%, respectively.
In the case of `ClC(Cl)(Cl)Cl`, the Potency entry in experiment [1], in experiment [7], in experiment [4] and in experiment [5] was “inactive” throughout. Moreover, the max response is 14.9% and -6.99% in experiment [2]; -6.99% and 5.96% in experiment [3].
Regarding `CCOC(=O)c1ccccc1C(=O)OCC`, the Potency entry in experiment [1], in experiment [7], in experiment [4] and in experiment [5] was “inactive” in each case. In addition, the max response in experiment [2] was 8.89% and -10.7% and -8.42%; in experiment [6], 6.33%; in experiment [3], -2.28% and 4.29% and 3.24%.
Take `C[C@]12CC[C@H]3[C@@H](CC[C@@]45O[C@@H]4C(O)=C(C#N)C[C@]35C)[C@@H]1CC[C@@H]2O`: in experiment [6], the max response is -8.72%. For the same molecule, in experiment [5], the Potency result is “inactive”.
For the molecule `O=Cc1ccco1`, the Potency entry in experiment [1], in experiment [7], in experiment [4] and in experiment [5] was “inactive” throughout. In addition, the max response in experiment [2] was -4.31%; in experiment [6], 5.14%; in experiment [3], 6.18%.
On to `O=C/C=C/c1ccccc1`, for which the Potency entry in experiment [7], in experiment [4] and in experiment [5] was “inactive” each time. Also, the max response in experiment [2] is 12.8% and -6.35%; in experiment [6], 4.39%; in experiment [3], -23.6%.
